High-throughput results deposited in PubChem BioAssay by several laboratories.
This is a sample that favours compounds with a hit; in the whole collection about 3% have one here.
Peg3 prom inh = Peg3 promoter-driven luciferase inhibitors, primary screen, cell-based, HeLa, luciferase luminescence. inhibition, % at 20 µM. HeLa PEG-Prom luciferase reporter, overnight. 360,000 tested, 1.7% active. AID 588405, 2011;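 active means inhibition of at least 50% at 20 µM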
TRPM1 prom inh = inhibitors of MITF-dependent TRPM1 promoter reporter, primary screen, cell-based, SK-MEL-5, single point, luciferase; SK-MEL-5 TRPM1 promoter luciferase, 24 h; inhibition, % at 12.5 µM; 330,000 tested, 0.83% active;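 active means mean inhibition across replicates of 60% or more, whatever share of single replicates reaches that level; inconclusive means some that reach 60%, reason not given; inactive means mean inhibition across replicates below 60%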
CF NFkB inh = inhibitors of PAF-induced NF-kB signaling, primary screen, cell-based, GFP fluorescence, uHTS | AID 588850, 2011 | 360,000 tested, 0.86% active | inhibition, % at 5 µM | KKLEB NF-kB-GFP reporter, GFP fluorescence overnight;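 active means at least 50% inhibition at 5 µM, scaled per plate between neutral and stimulator controls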;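 further: PAF is a Pseudomonas aeruginosa culture filtrate used as stimulus; plate controls were PAF-stimulated DMSO wells for no effect and unstimulated DMSO wells for full effect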
KKLEB tox = cytotoxicity in KKLEB CF airway cells, primary screen, cytotoxicity control for CF NF-kB inhibitor project, cell-based, uHTS, fluorescence assay plates | KKLEB CF airway cells viability, ATPlite luminescence, overnight; hits give low values; cells stimulated with P. aeruginosa culture filtrate | activity change (cytotoxicity), % at 5 µM | 360,000 tested, 0.36% active;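 active means corrected activity change at or below -50% at 5 µM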
HIF-2a block = HIF-2a reporter inhibitors, primary screen, luminescence, 786-0 RCC cells. 360,000 tested, 0.72% active. AID 624352, 2012. 786-0 RCC cells HIF-2a reporter, luciferase luminescence, overnight. inhibition, % at 18.8 µM;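 active means inhibition of the luminescence signal of 40% or more relative to plate controls, in a single-dose primary screen at 18.75 µM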
EBV LMP1 NFkB = EBV LMP1-driven NF-kappaB luciferase reporter inhibitors, primary screen, cell-based, luminescence, single point. AID 504558, 2011. 350,000 tested, 0.69% active. inhibition, % at 12.5 µM. LMP1-induced NF-kappaB luciferase reporter cells; in the data active means inhibition above about 41%; inconclusive means no clear call, values can overlap the other calls;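 further: 0% = neutral control wells and 100% = reference inhibitor control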
* hit, by the source's call; ? = inconclusive; / = no result given.

SMILES	Peg3 prom inh	TRPM1 prom inh	CF NFkB inh	KKLEB tox	HIF-2a block	EBV LMP1 NFkB
CC1(C(=O)NS(=O)(=O)c2ccc(F)cc2F)CCN1C(=O)c1ccccc1CCc1ccccc1 (stereo not drawn)	8	/	-2	-2	5	/
Cc1ccc(-c2csc(NC(=O)CSc3nnc4c(n3)[nH]c3ccccc34)n2)cc1	56*	20	20	-12	-31	8
Cc1coc2c1C(=O)C(=O)c1c-2ccc2c1CCCC2(C)C	69*	93*	70*	-16	-45	-4
COc1cc(/C=C/C(=O)OCC(=O)N2c3ccccc3NC(=O)C2(C)C)cc(OC)c1OC	65*	-8	15	-19	-13	-2
O=C(Nc1ncccc1O)c1ccc(S(=O)(=O)NCc2ccco2)cc1	-3	/	33	-20	-30	43*
Cc1ccc(C)c(S(=O)(=O)/N=C2\C=C(NS(=O)(=O)c3ccccc3)C(=O)c3ccccc32)c1	32	9	32	3	5	1
CCCCN1C(C)=CC(=C2C(=O)c3ccccc3C2=O)C=C1C	-41	9	7	-23	-55	4
Oc1ccc(C[C@@H](CN2CCCC2CN2C(=S)NC[C@@H]2Cc2ccccc2)N2C[C@H](Cc3ccccc3)N(CC3CCCCC3)C2=S)cc1 (stereo partly drawn)	/	/	/	/	2	/
CCc1nc2ccc(C(=O)NCCCN(C)C)cn2c1N(C)CCCc1ccccc1	53*	/	8	-10	0	/
c1cnc2ccc(-c3ccc4ncccc4c3)cc2c1	-189	-32	58*	-33	-56	-8
Cc1cc(=O)[nH]c2nc3ccccc3n12	-23	/	10	-3	-19	-9
CCCS(=O)(=O)NC(=O)C1(C)CCN(C(=O)c2ccc(SC(F)(F)F)cc2)C1 (stereo not drawn)	0	/	8	-12	13	/
O=C(NCC1CCCN(Cc2ccc3nonc3c2)C1)c1cccc(C(F)(F)F)c1 (stereo not drawn)	51*	8	-10	-3	12	-1
Cc1cc(C)n(C(C[N+](=O)[O-])c2ccc(Cl)cc2)n1 (stereo not drawn)	99*	32	-6	5	23	3
CCCCC/C=C\C/C=C\C/C=C\CCCCC(=O)O	10	-8	-10	10	-3	53*
Nc1nc(CCl)nc(Nc2ccc3ccccc3c2)n1	-32	15	78*	-37	-125	-4
COc1ccc(CC(=O)Nc2ccc(-c3noc(-c4ccc(Cl)cc4)n3)cc2)cc1	57*	25	43	-55*	-27	-128
COc1ccc(-c2ccccc2)cc1NC(=O)C1(C)CCN1C(=O)C(C)C (stereo not drawn)	20	/	4	-6	12	/
COc1ccc(NC(=O)C[C@H]2C(=O)N(Cc3ccccc3)C[C@@H]2C)cc1	-2	/	-13	15	-5	-3
Cc1cc(C)c(O)c(-c2cc(C(=O)Nc3ccc(S(=O)(=O)N4CCOCC4)cc3)[nH]n2)c1	59*	-5	7	3	-5	7
ON=C(CCc1ccccc1)c1ccccc1	-350	/	0	4	-277	/
COC(=O)c1sc(NC(=O)OCc2ccccc2)nc1CCNC(=O)OC(C)(C)C	/	/	/	/	2	/
CN(C)c1nc(N/N=C\c2ccc(Cl)c([N+](=O)[O-])c2)nc(Nc2ccc(F)cc2)n1	65*	1	-10	5	-37	10
O=C(CNC(=O)c1cccc(F)c1)N/N=C/c1ccc([N+](=O)[O-])s1	3	71*	5	0	1	-3
CN(C)CCC(=O)N1C/C(=C/c2ccccc2)C(=O)/C(=C\c2ccccc2)C1	109*	101*	95*	-71*	92*	87*
SMILES	Peg3 prom inh	TRPM1 prom inh	CF NFkB inh	KKLEB tox	HIF-2a block	EBV LMP1 NFkB
CC1Cc2nc(SCC(=O)N3CCN(c4ccccc4)CC3)n(C)c(=O)c2S1 (stereo not drawn)	13	-1	-18	2	9	77*
C=CCN(C(=O)CSc1nc2c(sc3ccccc32)c(=O)n1CCN(CC)CC)c1ccccc1	64*	6	11	-13	-8	12
O=C(/C=C/Nc1ccc(F)cc1Br)c1ccccc1	39	58	4	-72*	52*	48*
COCCN1C(=O)CCC1(C)C(=O)NC1CCCCC1 (stereo not drawn)	-7	/	-9	-20	10	/
NC(=O)CC(NC(=O)Cc1cccc2ccccc12)c1ccc(NCC2CC2)c([N+](=O)[O-])c1 (stereo not drawn)	6	2	-19	-10	-2	-5
COc1cccc(C2Nc3ccc4ccccc4c3C3=C2C(=O)CC(C)(C)C3)c1OCC(=O)O (stereo not drawn)	9	8	-12	1	9	55*
O=C(C=Cc1ccccn1)c1ccccc1O	98*	88*	25	-5	-9	6
O=C(/C=C/c1ccc(O)cc1)c1ccc(NC2=C(N3CCCCC3)C(=O)c3ccccc3C2=O)cc1	-46	26	55*	-15	-62	43*
O=C(Nc1nc(-c2ccccn2)cs1)c1ncc(Cl)c(Cl)c1Cl	69*	13	2	-5	2	7
Cc1ccc(-n2c(SCC(=O)N/N=C/c3c(C)nn(-c4ccccc4)c3C)nc3ccccc3c2=O)cc1	39	-11	24	-4	1	6
CN(C)c1ccc(C(=O)n2nnc3ccccc32)cc1	-20	-4	69*	-36	-42	13
COc1ccccc1N1CCN(CCS(=O)(=O)c2cc(Cl)ccc2Cl)CC1	6	/	-15	2	-3	-8
Cc1cc(C)c[n+](C2=C([O-])c3ccccc3C(=O)/C2=N\S(=O)(=O)c2cccs2)c1	13	105*	16	-8	15	6
Cc1cccc(C)c1NC(=O)CN(c1c(C)cccc1C)S(C)(=O)=O	2	/	14	-5	3	-6
Cc1ccc(C(=O)/C=C/Nc2ccccc2C(N)=O)cc1	-17	-1	-18	-56*	-8	16
